PubChem BioAssay AID489008 (National Center for Advancing Translational Sciences (NCATS), 2010)
Results filed as inconclusive are left out. Active and inactive are the calls of the source. The call rests on the fitted dose curve; in most records, active means well fitted inhibition curve with a large enough effect; inconclusive means small, poorly fitted or top-dose-only effect; inactive means flat fitted curve, though single readings scatter.

Each molecule was assayed against Ferritin light chain (Equus caballus) (UniProt P02791) (assay: Confirmation Assay for Identification of Novel General Anesthetics). Settings: apoferritin 1-aminoanthracene fluorescence displacement.
Chain of Ferritin light chain (Equus caballus) (P02791 2-175 limits assumed): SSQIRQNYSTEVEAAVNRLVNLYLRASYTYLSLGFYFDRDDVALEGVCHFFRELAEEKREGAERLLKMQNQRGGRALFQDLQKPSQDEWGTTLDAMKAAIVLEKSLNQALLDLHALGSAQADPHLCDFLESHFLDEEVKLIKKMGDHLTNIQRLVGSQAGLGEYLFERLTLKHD
Summary of the method: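 Competitive displacement of profluorescent 1-aminoanthracene from 10 uM horse-spleen apoferritin in 50% saturated 1-AMA/PBS; 10 min RT, fluorescence Ex 380/Em 535. Normalized to free 1-AMA and complex; four-parameter Hill fit.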
Further: nearly all actives have a fitted effect of over 40% in size.
Potency means the concentration at half of the fitted maximal effect.

Potency, active:
Cc1ccc(NC(C)c2cc(Cl)ccc2O)cc1 (centres undefined) 17.8 µM
Cc1cccc(C(=O)N2CCCCCC2)c1 22.4 µM
Cc1cc(C)cc(Oc2ccccc2CO)c1 14.1 µM
O=C(COc1ccccc1)N1CCCCCCC1 12.6 µM
O=C(CNC(=O)c1ccco1)OCC(=O)c1ccc2c(c1)CCCC2 31.6 µM
Oc1ccc(C2C[C@H]3CC[C@@H]2C3)cc1O (some centres undefined) 7.08 µM
Cc1cnc(C(=O)OCC(=O)NC23CC4CC(CC(C4)C2)C3)cn1 14.1 µM
O=[N+]([O-])c1ccc(CNc2cccc(Cl)c2)s1 15.8 µM
Cc1ccc(NC(=O)N2CCCCCC2)c(C)c1 15.8 µM
Cc1ccccc1CSCC(=O)N/N=C/c1cccs1 15.8 µM
O=C(COC(=O)CCc1ccccc1)NC12CC3CC(CC(C3)C1)C2 8.91 µM
O=C(CO/N=C/c1ccc(OC(F)F)cc1)NC1CCCCCC1 11.2 µM
CSC(=O)NC12CC3CC(CC(C)(C3)C1)C2 5.62 µM
Cc1ccccc1Cn1nnc2sc3c(c2c1=O)CCCC3 15.8 µM
Cc1ccc(NC(=O)N2CCCCCC2)cc1 12.6 µM
CCCCOC(=O)Nc1ccc(C)c(Cl)c1 17.8 µM
O=C(COC(=O)CC1CC2CCC1C2)NC(=O)NC1CCCC1 (centres undefined) 15.8 µM
C=C(C)C(=O)OC1(C(F)(F)F)Oc2cc(C)ccc2NC1=O (centres undefined) 15.8 µM
COc1ccc(NC(C)c2ccccc2)cc1 (centres undefined) 15.8 µM
